Shown are actives, neighbours in structure and some others; about 8.1% of the full set was active somewhere.
MCF10A rereplic: A quantitative high throughput screen for small molecules that induce DNA re-replication in MCF 10a normal breast cells; MCF 10A DNA re-replication, Hoechst nuclear intensity, 48 h; Potency, µM (highest dose often 46.1 µM), for inactives: top-dose activity, positive = re-replication, hits mostly activators; 350,000 tested, 2.9% active; AID 624296, 2012; further: % of control where 0% means no effect; nearly all actives have a fitted effect of over 50% in size
KB-V1 cytotox: qHTS assay for MDR1-selective chemotherapeutics: Primary screen using the drug-selected MDR subline cells KB-V1; KB-V1 MDR cells viability, CellTiter-Glo, 72 h; Potency, µM (series often up to 46.1 µM), actives largely listed as cytotoxic; 400,000 tested, 3.4% active; AID 1347076, 2019; further: on the % scale 0 is the no-effect control and ±100 the full control effect; nearly all actives have a fitted effect of over 60% in size
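Readout: CellTiter-Glo luminescence, 10 min after addition. Cells: KB-V1 MDR subline, 72 h at 37 degrees C with compound. Analysis: corrected, normalized data fitted to concentration-effect curves.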
SW480 rerep: A quantitative high throughput screen for small molecules that induce DNA re-replication in SW480 colon adenocarcinoma cells. 340,000 tested, 1.8% active. Potency, µM (series often up to 46.1 µM), without a hit: at the highest dose re-replication activation, most hits filed as activators. SW480 DNA re-replication, Hoechst DNA content imaging, 48 h. AID 624297, 2012; further: % of control where 0% means no effect; nearly all actives have a fitted effect of over 55% in size
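Per well, 250 cells were exposed to pinned compound for 48 hr. Nuclear DNA was visualised with Hoechst (40 min, 37 C) and total object intensity recorded by fluorescence scanning.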
KB-3-1 tox: qHTS assay for MDR1-selective chemotherapeutics: Primary screen using the parental adenocarcinoma cell KB-3-1 | Potency, µM (doses to about 46.1 µM), actives largely listed as cytotoxic | 400,000 tested, 1.4% active | KB-3-1 viability, CellTiter-Glo ATP luminescence, 72 h; further: on the % scale 0 is the no-effect control and ±100 the full control effect; nearly all actives have a fitted effect of over 60% in size
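KB-3-1 cells, DMEM (no phenol red) + 10% FBS; compound by pin transfer, 72 h, 37 °C. Readout: CellTiter-Glo luminescence after 10 min. Data normalized, curve-fitted.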
ELG1 repair inh: qHTS screen for small molecules that inhibit ELG1-dependent DNA repair in human embryonic kidney (HEK293T) cells expressing luciferase-tagged ELG1; 330,000 tested, 2.3% active; HEK293T ELG1-luciferase reporter, luminescence, 16 h; DNA damage induced by 5-fluorouridine; AID 504467, 2011; Potency, µM (doses to about 46.1 µM), for the others: at the top dose activity change, negative = inhibition, most hits filed as inhibitors; further: on the % scale 0 is the no-effect control and ±100 the full control effect; nearly all actives have a fitted effect of over 55% in size
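Overnight (16 hr) co-exposure of 2,000 cells/well to 5-fluorouridine and compound at 37 °C preceded detection. Luciferase was quantified via ONE-Glo luminescence; loss of signal denotes inhibition.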
Numbers without * were called inactive; i = inactive; ? = inconclusive; · = no result shown; ! = a repeat was not active. The call rests on the fitted dose curve; in most records, active means well fitted curve in the direction sought with a large enough effect; inconclusive means small, poorly fitted or top-dose-only effect, or another doubt; inactive means no such curve, though single readings can be large; an effect the other way counts as inactive or inconclusive. Potency means the concentration at half of the fitted maximal effect.

SMILES	MCF10A rereplic	KB-V1 cytotox	SW480 rerep	KB-3-1 tox	ELG1 repair inh
FC(F)(F)c1ccc(Cl)c(-n2c(-c3cc(C4CC4)[nH]n3)n[nH]c2=S)c1	-0.9%	i	-3.7%	i	1.0%
COc1cccc(/C=N/NC(=O)CSc2ccccc2C)c1OC	2.6%	?	-2.9%	i	0.8%
O=C(Cn1nc(CNc2ccc(Cl)cc2)[n+]2c1CCCCC2)c1ccc(Br)cc1	23.9%	i	-4.8%	?	9.7%
COc1cc(C2C(C#N)=C(N)Oc3cc(N)ccc32)cc(OC)c1OC (stereo not given)	1.16µM*	?	1.16µM*	?	?
O=C(CN1CCCC1)Nc1c2c(nc3ccccc13)N(Cc1ccccc1)CC2	-4.7%	23.1µM*	-5.4%	i	-1.9%
COc1ccccc1CCc1nnc(CCC(=O)N(C)Cc2cccc3ncccc23)o1	?	8.2µM*	-0.2%	i	?
O=C1CCNc2cc3ccccc3cc21	-2.3%	?	?	23.1µM*	?
Nc1ccc2nc(CCCCCCc3nc4ccc(N)cc4[nH]3)[nH]c2c1	-0.9%	i	-4.0%	i	5.5%
COC(=O)c1c(NC(=O)C(Cl)Cl)sc2c1C(C(=O)OC)CC2 (stereo not given)	8.2µM*	i	?	i	?
Cc1ccc(NC(=O)c2ccc(-c3nn(C)c(=O)c4ccccc34)cc2)c(C)c1	1.8%	i	-9.4%	i	-30.0%
CC1(C)CC(=O)C2=C(C1)Oc1ncn(Cc3ccco3)c(=N)c1C2c1ccccc1 (stereo not given)	-3.4%	?	9.1%	i	?
CNC(=O)c1nn(C)c(=O)[nH]c1=O	-31.7%	i	-7.5%	i	·
O=C(N1CCOCC1)N1CCCC(c2nc(-c3cccs3)no2)C1 (stereo not given)	2.4%	14.6µM*	-2.7%	i	16.8%
S=C(NCCN1CCOCC1)Nc1ccc(-c2nc3ccccc3[nH]2)cc1	1.03µM*	i	-1.0%	?	11.9%
N#C/C(=C\c1ccc(F)cc1)C(=O)Nc1ccccn1	5.2%	i	4.11µM*	i	2.0%
CCCC1=Nc2cc(C(=O)N3CCCC3)ccc2Sc2ccc(C)cc21	?	?	?	i	12.7%
COc1ccc2c(c1)c1ccc3c(c1n2C)C(=O)C=CC3=O	?	i	-4.9%	i	-10.0%
Cc1cs/c(=N\N=C\c2ccccc2)n1Cc1ccco1	?	16.4µM*	-4.0%	?	?
C#CCn1c(=NC(=O)c2sc3ccccc3c2Cl)sc2cc(S(N)(=O)=O)ccc21	-1.6%	i	1.5%	i	-0.3%
COc1cccc(C(C)(O)c2nc(-c3ccc(OC)nc3)cs2)c1 (stereo not given)	·	i	·	i	·
CC1CN(c2ccc(Cl)cc2)c2nc3c(c(=O)n(CC(=O)O)c(=O)n3C)n2C1 (stereo not given)	·	?	·	i	·
C=CCNC(=S)Nc1sc2c(c1C(=O)OCC)CCN(C(=O)OCC)C2	?	i	-10.3%	i	·
CCCCN1C(C)=CC(=C2C(=O)c3ccccc3C2=O)C=C1C	?	?	-0.1%	i	?
COc1cc(N2CCCC2)c(OC)cc1/C=C(/C#N)c1ccc(Br)cc1	23.1µM*	i	1.8%	i	-5.1%
CCc1ccc(NC(=O)CN2C(=O)CC(c3ccccc3)Sc3ccccc32)cc1 (stereo not given)	·	i	·	i	·
SMILES	MCF10A rereplic	KB-V1 cytotox	SW480 rerep	KB-3-1 tox	ELG1 repair inh
CC(=O)NC(C(=O)c1ccccc1)C(=O)c1ccccc1	-73.5%	i	0.517µM*	i	-5.3%
CC(C)(C)NC(=S)Nc1ccc(Br)cc1	16.5%	i	1.4%	i	24.0%
CC1(C)S[C@@H]2[C@H](NC(=O)COc3ccccc3)C(=O)N2[C@H]1C(=O)O	1.5%	·	-0.7%	·	·
Cc1csc(=Nc2cccnc2)n1Cc1ccco1	22.5%	i	-2.7%	i	-1.6%
CCOc1ccc(S(=O)(=O)NCCC(=O)NCC(c2ccc(F)cc2)N2CCOCC2)cc1 (stereo not given)	-0.3%	i	-4.2%	i	?
Cc1ccc(C(=O)NC(=C(Cl)Cl)S(=O)(=O)c2ccc(Cl)cc2)cc1	?	i	?	?	0.4%
O=S(=O)(c1ccc(OC(F)(F)F)cc1)N1CCN(c2nc(-c3cccs3)nc3ccccc23)CC1	·	i	·	i	·
CC(=O)c1c(C)[nH]c(C(=O)OCC(=O)N2CCN(S(=O)(=O)c3ccc(C)cc3C)CC2)c1C	3.8%	?	0.8%	i	18.4µM*
COc1ccc(C(=O)Nc2cccc(/C=C/c3nc4ccccc4c(=O)[nH]3)c2)cc1	6.51µM*	i	?	?	?
O=C(Nc1cccc(S(=O)(=O)C(F)F)c1)c1ccc(S(=O)(=O)N2CCCCC2)cc1	-2.0%	?	-7.2%	?	13µM*
N#C/C(=C\c1cn[nH]c1-c1ccc(Cl)cc1)C(=O)NC1CC1	-0.1%	i	-1.9%	i	?
CCOc1ccc(S(=O)(=O)N2CCN(C(=O)c3ccc(Cl)c(S(=O)(=O)N4CCOCC4)c3)CC2)cc1	-4.1%	i	-12.0%	i	·
O=C(NCCC(=O)N1CCN(C(=O)c2ccco2)CC1)c1ccc(Br)cc1	-2.4%	i	-5.4%	i	2.4%
CC(C)(C)NC(=S)Nc1ccc(Nc2ccccc2)cc1	-3.7%	16.4µM*	14.0%	?	18.4%
Cc1ccc(CNC(=O)C(=O)NCC2CCCN2S(=O)(=O)c2cc(C)ccc2C)cc1 (stereo not given)	-17.1%	i	?	i	?
Nc1ccn(C2OC(COP(=O)(O)O)C(O)C2O)c(=O)n1 (stereo not given)	?	?	0.651µM*	?	·
C=CCn1c(SCc2c(C)noc2C)nc2ccccc2c1=O	7.31µM*	?	0.651µM*	?	24.4%
CCC1(C)Cc2c(sc3nnn(CC(=O)Nc4ccccc4C)c(=O)c23)CO1 (stereo not given)	-1.4%	14.6µM*	0.9%	i	10.3µM*
CCc1nc(N2CCN(Cc3ccc4c(c3)OCO4)CC2)c2oc3ccccc3c2n1	9.2µM*	10µM*	?	20µM*	17.0%

Source: PubChem BioAssay
